Measurements from PubChem BioAssay (EPA / NIEHS).
Calls of active or inactive are those of the source. Rule for the calls: active = hit-call score of the fitted dose curve at least 0.9, where 1 is the maximum; inactive = score below 0.9.

read-out: Cytochrome P450 (CYP24A1), CYP24A1 (gene 1591); assay: LTEA_HepaRG_CYP24A1: Life Technologies and Expression Analysis (LTEA) Assay for Cytochrome P450 (CYP24A1) using HepaRG (AID 2283478); conditions: mRNA level, 48 h; actives raise or lower the signal
How it was run: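 Human liver HepaRG cultures receive each chemical for 48 h across an eight-point half-log series topping at 100 uM in 0.5% DMSO. Induction or suppression of CYP24A1 mRNA is scored relative to vehicle after housekeeping-gene normalization.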

Structure (SMILES) | outcome | AC50
C[C@]12C=CC(=O)C=C1CC[C@H]1[C@@H]3C[C@@H](O)[C@](O)(C(=O)CO)[C@@]3(C)C[C@H](O)[C@@]12F | inactive | –
O=C(O)c1ccc2c(c1)nc(C(=O)NC1CCN(C3CC3)CC1)n2Cc1cc(-c2ccc(Cl)s2)on1 | inactive | –
O=S1(=O)CCCO1 | inactive | –
Cn1c(=O)c2[nH]cnc2n(C)c1=O | inactive | –
CC(C)c1nnc2ccc(-c3ocnc3-c3cc(F)ccc3F)cn12 | inactive | –
CCCCCOC(C)=O | inactive | –
NC(N)=O | inactive | –
OCC(CO)(CO)CO | inactive | –
CC[C@H](C)C(=O)O[C@H]1C[C@H](O)C=C2C=C[C@H](C)[C@H](CC[C@@H](O)C[C@@H](O)CC(=O)O)[C@H]21 | inactive | –
c1ccc2ncccc2c1 | inactive | –
O=C(NO)C1(NS(=O)(=O)c2ccc(Oc3ccc(F)cc3)cc2)CCOCC1 | inactive | –
CCCc1ccccc1 | inactive | –
CC(C)CC(C)O (configuration not stated) | inactive | –
CCCCC(CC)C(=O)OCCOCCOCCOC(=O)C(CC)CCCC (configuration not stated) | inactive | –
CCCCCCCCCCCCCCCCOS(=O)(=O)O | inactive | –
C[C@@H](Oc1ccc(CNC(=O)c2cccnc2Oc2ccc3c(c2)OCO3)c(F)c1)C(=O)O | inactive | –

Structure (SMILES) | outcome | AC50
Cn1cc[nH]c1=S | inactive | –
CCCCCCCC/C=C\CCCCCCCC(=O)OC[C@@H](O)[C@H]1OC[C@H](O)[C@H]1O | inactive | –
c1ccc2c(c1)-c1cccc3c1c-2cc1ccccc13 | inactive | –
COc1cc2c(c(OC)c1OC)-c1ccc(OC)c(=O)cc1[C@@H](NC(C)=O)CC2 | inactive | –
Cc1nccn1-c1ccc(Sc2cccc(C3(C(N)=O)CCOCC3)c2)cc1 | inactive | –
OC[C@H]1O[C@@](CO)(O[C@H]2O[C@H](CO)[C@@H](O)[C@H](O)[C@H]2O)[C@@H](O)[C@@H]1O | inactive | –
Nc1ccn([C@@H]2O[C@H](CO)[C@@H](O)[C@@H]2O)c(=O)n1 | inactive | –
OCCOCCOCCO | inactive | –
CCCOc1ccc(S(=O)(=O)N2CCN(CC)CC2)cc1-c1nc2c(CC)n(Cc3ccccn3)nc2c(=O)[nH]1 | inactive | –
Cc1nc(-c2ccccn2)ncc1C(=O)Nn1cc(C)c2cc(F)ccc21 | inactive | –
NC(=O)N(O)[C@@H]1COc2cc(OCc3ccccc3)ccc21 | inactive | –
CNC(C)=O | inactive | –
O=C(O)c1cccc(C[C@@H]2COc3ccc(OCc4nc5cc(F)ccc5s4)cc3[C@@H]2O)c1 | inactive | –
CCCC(CCC)C(=O)O | inactive | –
COc1cc(C(C)C)c2c(c1)S(=O)(=O)N(COc1cc(=O)n3cccc(OCCN4CCCCC4)c3n1)C2=O | inactive | –
CCCCN1C(=O)[C@@H]([C@H](O)C2CCCCC2)NC(=O)C12CCN(Cc1ccc(Oc3ccc(C(=O)O)cc3)cc1)CC2 | – | 9.92 µM (active)

read-out: Cytochrome P450 (CYP1A2), CYP1A2 (gene 1544); assay: LTEA_HepaRG_CYP1A2: Life Technologies and Expression Analysis (LTEA) Assay for Cytochrome P450 (CYP1A2) using HepaRG (AID 2283479); conditions: mRNA level, 48 h; actives raise or lower the signal;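 for AC50: TaqMan qRT-PCR transcript level normalized to ACTB GAPDH and POLR2A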
How it was run: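 Assesses CYP1A2 mRNA in human HepaRG liver cells after 48 h chemical exposure at up to 100 uM. Values come from qRT-PCR with bidirectional curve fitting relative to DMSO.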

Structure (SMILES) | AC50 | outcome
C[C@]12C=CC(=O)C=C1CC[C@H]1[C@@H]3C[C@@H](O)[C@](O)(C(=O)CO)[C@@]3(C)C[C@H](O)[C@@]12F | 50 µM (active) | –
O=C(O)c1ccc2c(c1)nc(C(=O)NC1CCN(C3CC3)CC1)n2Cc1cc(-c2ccc(Cl)s2)on1 | – | inactive
O=S1(=O)CCCO1 | – | inactive
Cn1c(=O)c2[nH]cnc2n(C)c1=O | – | inactive
CC(C)c1nnc2ccc(-c3ocnc3-c3cc(F)ccc3F)cn12 | – | inactive
CCCCCOC(C)=O | – | inactive
NC(N)=O | – | inactive
OCC(CO)(CO)CO | – | inactive
CC[C@H](C)C(=O)O[C@H]1C[C@H](O)C=C2C=C[C@H](C)[C@H](CC[C@@H](O)C[C@@H](O)CC(=O)O)[C@H]21 | 3.09 µM (active) | –
c1ccc2ncccc2c1 | – | inactive
O=C(NO)C1(NS(=O)(=O)c2ccc(Oc3ccc(F)cc3)cc2)CCOCC1 | – | inactive
CCCc1ccccc1 | – | inactive
CC(C)CC(C)O (configuration not stated) | 50 µM (active) | –
CCCCC(CC)C(=O)OCCOCCOCCOC(=O)C(CC)CCCC (configuration not stated) | – | inactive
CCCCCCCCCCCCCCCCOS(=O)(=O)O | – | inactive
C[C@@H](Oc1ccc(CNC(=O)c2cccnc2Oc2ccc3c(c2)OCO3)c(F)c1)C(=O)O | – | inactive
CCCCCCCC/C=C\CCCCCCCC(=O)OC[C@@H](O)[C@H]1OC[C@H](O)[C@H]1O | – | inactive
c1ccc2c(c1)-c1cccc3c1c-2cc1ccccc13 | 1.13 µM (active) | –
Cc1nccn1-c1ccc(Sc2cccc(C3(C(N)=O)CCOCC3)c2)cc1 | 18.6 µM (active) | –
OC[C@H]1O[C@@](CO)(O[C@H]2O[C@H](CO)[C@@H](O)[C@H](O)[C@H]2O)[C@@H](O)[C@@H]1O | – | inactive
Nc1ccn([C@@H]2O[C@H](CO)[C@@H](O)[C@@H]2O)c(=O)n1 | – | inactive
OCCOCCOCCO | – | inactive
CCCOc1ccc(S(=O)(=O)N2CCN(CC)CC2)cc1-c1nc2c(CC)n(Cc3ccccn3)nc2c(=O)[nH]1 | 79.4 µM (active) | –
Cc1nc(-c2ccccn2)ncc1C(=O)Nn1cc(C)c2cc(F)ccc21 | – | inactive
NC(=O)N(O)[C@@H]1COc2cc(OCc3ccccc3)ccc21 | 50 µM (active) | –
CNC(C)=O | – | inactive
O=C(O)c1cccc(C[C@@H]2COc3ccc(OCc4nc5cc(F)ccc5s4)cc3[C@@H]2O)c1 | – | inactive
CCCC(CCC)C(=O)O | – | inactive
COc1cc(C(C)C)c2c(c1)S(=O)(=O)N(COc1cc(=O)n3cccc(OCCN4CCCCC4)c3n1)C2=O | 20.2 µM (active) | –
CCCCN1C(=O)[C@@H]([C@H](O)C2CCCCC2)NC(=O)C12CCN(Cc1ccc(Oc3ccc(C(=O)O)cc3)cc1)CC2 | 2.06 µM (active) | –
